The source of these data is PubChem BioAssay.

The source made the active and inactive calls.

Assay [1] has as its system Plasmodium falciparum Sir2 (PF13_0152, Sir2A). Put plainly: pfSir2 binders on small-molecule microarrays, primary screen, biochemical, small-molecule microarray, 635 nm fluorescence (AID 1098).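 Further: score merges spot fluorescence intensity with its signal-to-noise ratio.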 The note with it: small-molecule microarray binding, fluorescence 635 nm; higher = more signal.
Assay [2] can be described thus: small-molecule microarray binders of probe aDKK1, primary screen, biochemical, biotinylated probe, 635/667 nm fluorescence (AID 1099).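 Further: score merges 667nm spot fluorescence with signal to noise across triplicate slides; reference of the scale not given here.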 The note with it: higher = more signal.
The nature of assay [3]: small-molecule microarray binders of probe aCHRDL2, primary screen, biochemical, biotinylated probe, 635/667 nm fluorescence (AID 1100). The conditions noted are these: higher = more signal.
Assay [4] is described as follows: splicing luciferase reporter signal modulators, primary screen, spliceosome inhibition project, cell-based, HEK293, splice +/- reporter (AID 1101).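 Further: HEK293 cells carrying a splicing-competent luciferase reporter gene; test concentration not given here.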 The note with it: luminescence, 24 h, higher = more signal, called active from +8 up or from −8 down.
The target in assay [5] is Fibroblast growth factor 10 (Homo sapiens) (UniProt O15520). As to the kind of experiment: FGF10 binders on small-molecule microarrays, primary screen, biochemical, small-molecule microarray, 635 nm fluorescence (AID 1102). The note with it: FGF10 binding, fluorescence 635 nm, higher = more signal.
In assay [6] the test system is glycogen synthase kinase-3 (GSK3A per assay name; protocol says GSK3B). Put plainly: GSK3 binders on small-molecule microarrays, primary screen, biochemical, small-molecule microarray, 635 nm fluorescence, GSK3A (AID 1103). Further: the record names both GSK3A and GSK3B. The conditions noted are these: small-molecule microarray binding, fluorescence 635 nm; higher = more signal.
Assay [7] concerns the target Epidermal growth factor receptor (Homo sapiens) (UniProt P00533). Put plainly: EGFR binders on small-molecule microarrays, primary screen, biochemical, small-molecule microarray, 635 nm fluorescence (AID 1104).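 Further: score merges 667 nm emission intensity with spot signal to noise over triplicate slides.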 The note with it: EGFR binding, higher = more signal.
In assay [8] the target is Follistatin-related protein 3 (Homo sapiens) (UniProt O95633). Put plainly: FSTL3 binders on small-molecule microarrays, primary screen, biochemical, small-molecule microarray, 635 nm fluorescence (AID 1105).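 Further: score merges emission near 667 nm and signal to noise per printed spot across three slides.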 The note with it: FSTL3 binding, higher = more signal.
In assay [9] the target is Dickkopf-related protein 1 (Homo sapiens) (UniProt O94907). As to the kind of experiment: DKK1 binders on small-molecule microarrays, primary screen, biochemical, small-molecule microarray, 635 nm fluorescence scan (AID 1106).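 Further: score merges emission near 667 nm with signal to noise over three replicate slides.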 The conditions noted are these: DKK1 binding, higher = more signal.
The test system of assay [10] is Inhibin beta A chain (activin A). Put plainly: INHBA (activin A) binders on microarrays, primary screen, biochemical, small-molecule microarray, 635 nm fluorescence scan (AID 1107).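 Further: mouse activin A protein probed at 4.33 µg/mL on printed slides; score merges bound-protein fluorescence near 667 nm with spot signal-to-noise.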 The conditions noted are these: small-molecule microarray binding, higher = more signal.

Chain of Follistatin-related protein 3 (Homo sapiens) (O95633 whole entry, looked up): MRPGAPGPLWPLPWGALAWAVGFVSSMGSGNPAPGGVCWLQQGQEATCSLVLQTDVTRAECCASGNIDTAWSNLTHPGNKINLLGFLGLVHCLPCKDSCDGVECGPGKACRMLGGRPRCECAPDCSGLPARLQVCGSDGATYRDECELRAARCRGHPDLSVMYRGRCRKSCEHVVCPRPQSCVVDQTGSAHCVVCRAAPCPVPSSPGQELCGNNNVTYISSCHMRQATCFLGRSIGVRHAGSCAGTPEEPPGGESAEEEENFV
Chain of Dickkopf-related protein 1 (Homo sapiens) (O94907 whole entry, looked up): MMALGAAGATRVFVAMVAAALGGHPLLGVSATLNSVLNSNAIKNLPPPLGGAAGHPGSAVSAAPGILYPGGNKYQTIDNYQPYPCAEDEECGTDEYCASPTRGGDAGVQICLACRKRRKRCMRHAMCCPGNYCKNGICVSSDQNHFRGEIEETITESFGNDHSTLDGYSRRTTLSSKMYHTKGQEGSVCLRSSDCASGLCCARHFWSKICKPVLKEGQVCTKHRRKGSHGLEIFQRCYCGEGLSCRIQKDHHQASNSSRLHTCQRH
Chain of Epidermal growth factor receptor (Homo sapiens) (P00533 whole entry, looked up): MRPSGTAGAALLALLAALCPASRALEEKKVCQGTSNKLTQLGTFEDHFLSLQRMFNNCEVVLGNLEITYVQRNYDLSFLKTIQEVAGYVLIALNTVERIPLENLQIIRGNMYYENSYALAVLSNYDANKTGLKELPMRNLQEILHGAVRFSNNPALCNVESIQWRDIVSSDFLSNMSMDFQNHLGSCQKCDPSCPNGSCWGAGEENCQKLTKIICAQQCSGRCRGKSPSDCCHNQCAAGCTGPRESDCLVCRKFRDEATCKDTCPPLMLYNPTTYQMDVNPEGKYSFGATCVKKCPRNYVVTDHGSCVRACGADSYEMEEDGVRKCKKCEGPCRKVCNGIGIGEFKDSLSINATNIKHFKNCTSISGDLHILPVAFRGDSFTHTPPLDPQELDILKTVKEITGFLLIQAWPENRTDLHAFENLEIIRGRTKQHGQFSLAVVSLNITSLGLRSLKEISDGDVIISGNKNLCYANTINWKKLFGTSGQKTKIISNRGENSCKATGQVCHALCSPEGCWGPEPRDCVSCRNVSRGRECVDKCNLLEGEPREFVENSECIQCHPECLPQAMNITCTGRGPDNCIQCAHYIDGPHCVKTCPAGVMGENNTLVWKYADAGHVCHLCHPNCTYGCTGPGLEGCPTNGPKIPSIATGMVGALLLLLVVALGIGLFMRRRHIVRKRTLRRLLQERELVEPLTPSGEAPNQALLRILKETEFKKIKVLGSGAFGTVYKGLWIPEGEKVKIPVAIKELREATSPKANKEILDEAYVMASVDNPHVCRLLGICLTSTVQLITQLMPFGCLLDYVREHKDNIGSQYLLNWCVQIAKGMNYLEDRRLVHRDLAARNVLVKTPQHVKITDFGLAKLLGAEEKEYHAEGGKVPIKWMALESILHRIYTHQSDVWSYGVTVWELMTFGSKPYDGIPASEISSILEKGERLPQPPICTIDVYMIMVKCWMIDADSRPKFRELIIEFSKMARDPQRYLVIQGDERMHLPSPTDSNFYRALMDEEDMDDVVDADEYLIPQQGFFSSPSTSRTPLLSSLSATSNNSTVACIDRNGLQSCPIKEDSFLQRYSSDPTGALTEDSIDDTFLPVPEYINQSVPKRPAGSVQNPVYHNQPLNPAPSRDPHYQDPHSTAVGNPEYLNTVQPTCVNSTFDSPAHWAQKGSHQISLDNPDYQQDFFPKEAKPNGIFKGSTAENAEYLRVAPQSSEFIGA
Chain of Fibroblast growth factor 10 (Homo sapiens) (O15520 whole entry, looked up): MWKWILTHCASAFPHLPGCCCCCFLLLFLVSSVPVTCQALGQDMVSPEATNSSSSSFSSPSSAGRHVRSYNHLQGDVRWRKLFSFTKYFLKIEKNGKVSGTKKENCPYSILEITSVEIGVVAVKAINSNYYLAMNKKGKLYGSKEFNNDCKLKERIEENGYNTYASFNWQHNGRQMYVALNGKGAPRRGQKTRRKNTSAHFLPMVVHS

`COc1ccc(CCNC(=O)[C@@]2(c3ccc([N+](=O)[O-])cc3)CC(=O)N(C3CCCCC3)[C@@H]2c2ccc(CO)cc2)cc1`: the composite z-score in assay [1] is 0.54; in assay [2], 0.701; in assay [3], 0.806; in [5], 0.525; in assay [6], 1; in [7], -0.155. Besides, the composite z-score in assay [8] worked out at 0.211; in assay [9], 0.214; in [10], 0.249. For the same compound, the z-score in assay [4] was -0.134 (inactive).

`CC(c1ccccc1)C(O)C1C=CC2C(=O)N(C)C(=O)C2N1Nc1ccccc1` (stereo not given): the composite z-score was 1.25 in assay [1]; 1.04 in assay [2]; 1.2 in assay [3]; 0.663 in assay [5]; 0.515 in [6]; 0.0188 in assay [7]. For the same compound, the composite z-score in assay [8] was 0.359; in assay [9], -0.452; in assay [10], 0.965. For the same compound, in assay [4], the z-score is 1.31 (inactive).

For `CCCCCCCCCCC(O)C1C=CC2C(=O)N(c3ccccc3)C(=O)C2N1Nc1ccc(C#N)cc1` (stereo not given), the composite z-score in assay [1] is 0.905; in assay [2], 0.44; in assay [3], 1.09; in [5] it was 1.06; in assay [6], 1.02; in [7] it was 0.17. Besides, the values for the composite z-score in [8], in assay [9] and in assay [10] were 0.788, -0.517 and 1.02, respectively. Also, the z-score in assay [4] is 1.08 (inactive).

As for `COC(=O)C1=CC(CCCO)=CC(c2cccs2)N(Cc2cccc(OC(F)(F)F)c2)C=C1C(=O)OC` (stereo not given), the composite z-score in assay [1] was 0.0898; in assay [2], 0.524; in [3], 0.574; in assay [5], 0.67; in assay [6] it was 1.09; in [7], 0.179. The composite z-score in assay [8] was 0.989; in [9] it was -0.149; in assay [10], 1.09. In addition, the z-score in assay [4] is 0.955 (inactive).

With `CCCC[C@@H](O)C1=C(COC)C[C@H]2C(=O)N(C)C(=O)[C@H]2[C@H]1CO`, the composite z-score is 0.0237 in [1]; -0.491 in assay [2]; -0.532 in [3]; 0.0965 in assay [5]; -0.0596 in assay [6]; -0.0915 in assay [7]. Further, the composite z-score was 0.344 in assay [8], 0.339 in assay [9] and 0.581 in [10]. Besides, in assay [4], the z-score is -0.857 (inactive).

On to `COCCOC(=O)N1C(=O)[C@@]2(c3ccccc31)[C@H](C(=O)NC[C@H](O)c1ccccc1)[C@H]1C(=O)O[C@H](c3ccccc3)[C@H](c3ccccc3)N1[C@@H]2c1ccc(O)cc1`, for which the composite z-score in assay [1] is 1.54; in assay [2], 0.804; in assay [3], 0.24; in assay [5] it was 1.42; in assay [6], 1.32; in assay [7], 1.01. Further, the composite z-score in [8] is 1.44; in [9], 0.827; in [10], -0.0795. For the same compound, the z-score in [4] is -0.118 (inactive).

For the compound `CCOC(=O)C[C@H]1[C@H](OC(=O)c2ccccc2-c2ccccc2)[C@@H](NC(=O)c2ccc3ccccc3c2)c2cc(OCCCO)ccc2N1C(=O)c1ccccc1`, the composite z-score in assay [1] is 0.162; in [2], -0.154; in [3], -0.559; in assay [5], 0.792; in [6], 0.601; in assay [7], 0.505. Moreover, the results for the composite z-score in assay [8], in assay [9] and in assay [10] were 0.741, 0.427 and -0.124, respectively. The z-score in assay [4] is -0.314 (inactive).

On to `[N-]=[N+]=Nc1ccccc1C[C@@]1(C(=O)N2CCOCC2)N=C(c2ccc(OCCCO)cc2)O[C@@H]1c1ccccc1`, for which the composite z-score in assay [1] is 0.816; in assay [2], 1.46; in assay [3] it was 0.59; in assay [5], 1.36; in assay [6] it was 1.31; in assay [7], 0.577. In addition, the composite z-score in [8] was 1.25; in [9], -0.0771; in assay [10], -0.431. Moreover, the z-score in [4] was -0.818 (inactive).

For the compound `NCCCCCNC(=O)[C@@H]1C[C@@H]2C(=O)N[C@@H](CCCCN)C(=O)N2[C@@H]1c1ccc(O)cc1`, the composite z-score in assay [1] was determined as 1.57; in [2] it was 0.899; in [3], 0.713; in [5], 1.41; in assay [6] it was 1.34; in assay [7] it was 1.13. Besides, the composite z-score is 1.43 in assay [8], 1.81 in assay [9] and 1.32 in [10]. Moreover, the z-score in assay [4] was 0.498 (inactive).

Take `CC(C)C(CO)N1C(=O)[C@@H]2C3C(=O)OCCC/C=C\[C@H]3OC23C=CCN(Cn2nnc4ccccc42)C(=O)[C@@H]13` (stereo not given in full): the composite z-score in [1] was 0.192; in assay [2] it was -0.0842; in [3] it was 0.543; in [5], -0.727; in [6], -0.2; in [7], -0.636. Also, the composite z-score was -0.359 in assay [8], -1.13 in assay [9] and 0.223 in assay [10]. For the same compound, the z-score in [4] was 0.323 (inactive).

Take `CCOC(=O)C[C@H]1[C@H](OC(=O)c2ccc(C(=O)c3ccccc3)cc2)[C@@H](NC(=O)CC(C)C)c2cc(OCCCO)ccc2N1C(=O)c1ccccc1`: the composite z-score in [1] is 0.449; in assay [2] it was -0.0013; in assay [3], -0.345; in assay [5] it was 0.515; in [6] it was 0.972; in assay [7], 0.141. In addition, the composite z-score worked out at 1.17 in [8], 0.95 in assay [9] and 0.158 in assay [10]. Further, the z-score in [4] is -0.958 (inactive).
